# Screening data deposited in PubChem BioAssay by several laboratories.
# CYP2C9 inhib: blocks human cytochrome P450 2C9 | P11712 | hit rate 20% among 96,000 | CYP2C9 Supersomes, luciferin-H conversion, luminescence | inhibition, % at 5 µM | AID 777;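 active = blocking of liver enzyme CYP2C9 beyond about 50% at 5 µM, limit read from the data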
# PTK2B oligo ant: blocks oligomerization of human Pyk2 in cells; hit rate 0.83% among 99,000; AID 1347419; z-score (the deposit names both 25 µM and 10 µM); Q14289; Q293 cells, Pyk2 FERM NanoBiT luminescence; hits give low values;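 active = Z-score of -3 or lower, scaled per plate to the spread of control and sample wells; inactive = z-score above -3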;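 note: negative z-score means lost luminescence so less FERM oligomerization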
# CYP2C19 act: activators of human cytochrome P450 2C19; recombinant CYP2C19, luciferin-H EGE luminescence; hits give high values; 0 = fully inhibited enzyme, 1 = untreated enzyme; activation factor at 5 µM; 96,000 tested, under 10 active;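 active = activation factor of at least 2 at 5 µM in the primary screen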
# CYP2C19 inhib: blocks human cytochrome P450 2C19; CYP2C19 Supersomes, luciferin-H EGE luminescence, 30 min; inhibition, % at 5 µM; hit rate 21% among 96,000; P33261; AID 778;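 active = CYP2C19 inhibition above a set limit at 5 µM in the primary screen, cut at about 50% in these data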
# Cav32 inh: human Cav3.2 channel inhibition, primary screen. O95180. Cav3.2-expressing cells, Fluo-4 calcium fluorescence FDSS; hits give low values. B-score at 10 µM. hit rate 4% among 100,000;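 active = single-dose well whose peak fluorescence ratio is a statistical outlier from its plate by either plate-standardised score or position-corrected B-score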
# CYP2C9 act: CYP2C9 (human) activation; P11712; activation factor at 5 µM; hit rate 1.4% among 96,000; AID 1024; recombinant CYP2C9, luciferin-H conversion, luminescence; hits give high values; factor 1 = untreated enzyme, 0 = blocked;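 active = activation factor of 2 or more for CYP2C9 at a 5 µM dose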
# Numbers stand for hits; - = inactive; . = not tested or not shown. The list is not random: actives were taken first. Their share in the collection is about 27%.
SMILES,CYP2C9 inhib,PTK2B oligo ant,CYP2C19 act,CYP2C19 inhib,Cav32 inh,CYP2C9 act
CS(=O)(=O)N1CCN(c2ccc([N+](=O)[O-])c(NCCN3CCOCC3)c2)CC1,-,-,-,-,.,-
COc1ccc2nc(NC(=O)Cc3ccc(OC)c(S(=O)(=O)N4CCOCC4)c3)sc2c1,-,-,-,55,-,-
CC(C)SC1=NC(C)(C)C=C(/C=C/c2ccc(Cl)cc2Cl)N1,62,-,-,69,-,-
Nc1ccccc1-c1nc2ccccc2[nH]1,56.2,-,-,-,-,-
Cc1cccc(NC(=O)CS(=O)(=O)c2c[nH]c3ccccc23)c1C,-,-,-,-,-,-
CCOc1ccccc1NC(=O)CSc1nnc(-c2ccccc2Cl)n1Cc1ccco1,-,-,-,70,-7.7,-
Cc1ccc(S(=O)(=O)c2c(N)n(/N=C/c3ccco3)c3nc4ccccc4nc23)cc1C,51,-,-,-,-,-
COc1cccc(C(=O)SC2=NCCS2)c1,-,-,-,-,-,-
CCCN(CC(=O)c1cc(C)n(C)c1C)S(=O)(=O)c1cccc(C(F)(F)F)c1,-,-,-,75.8,-4.42,-
O=C(c1cccs1)c1ccc(-c2cccs2)s1,74,-,-,-,-,-
O=C(COC(=O)C1CCCN1C(=O)c1cccs1)c1ccccc1 (centres undefined),-,-,-,88.0,-,-
COc1ccccc1OCCOc1ccccc1/C=N/n1cnnc1,-,-,-,74.8,-,-
O=C1C2C3C=CC(C3)C2C(=O)N1c1cccnc1 (centres undefined),-,-,-,-,-,-
COC(=O)C1Sc2[nH]c(=O)sc2C2c3ccccc3OC(=O)C12 (centres undefined),-,-,-,-,-,-
C=C(C)CSc1nc2nc(C)c(Br)cc2[nH]1,-,-,-,55,-,-
CCCCC1(C)OC(=O)C(=Cc2ccc(N(CC)CC)cc2)C(=O)O1 (centres undefined),-,-,-,54,-,-
CC(=O)n1cc([C@H]2C=C(C(=O)N3CCOCC3)O[C@@H](OCCCCO)C2)c2ccccc21,.,.,.,.,-,.
COc1cc(CCN2C(=O)N[C@@H](CCc3ccccc3)C(C(C)=O)=C2C)cc(OC)c1OC,.,.,.,.,-,.
Cc1ccc(-c2nc3cc(NS(=O)(=O)c4ccc(C)cc4)ccc3o2)cc1,99.9,-,-,98.7,-,-
O=C(CSc1n[nH]c(=O)n1C1CC1)Nc1cc(Cl)ccc1Oc1ccccc1,83,-,-,59,-6,-
CCC(C)[C@H]1CN=C(N)N1CCc1cccc(F)c1 (some centres undefined),.,.,.,.,-,.
COc1ccc(CCNS(=O)(=O)c2ccc(OC)cc2)cc1,56.9,-,-,65.4,-,-
Cc1ccc2c(c1)C(C)(C)[C@]1(C)NC(=O)CCN21,-,-,-,-,-,-
CC(C)=CCc1c(O)cc(O)c2c(=O)c3c(CC=C(C)C)c(O)ccc3oc12,.,.,.,.,-,.
O=C(O)c1ccc(-c2noc(-c3ccccc3Cl)n2)cc1,.,.,.,.,-,.
SMILES,CYP2C9 inhib,PTK2B oligo ant,CYP2C19 act,CYP2C19 inhib,Cav32 inh,CYP2C9 act
Cc1cc(C)cc(OCc2nnc(SCC(=O)OC(C)C)o2)c1,-,-,-,60,-,-
COc1ccc(/C=C/C(=O)C2C(=O)C=C(C)OC2=O)cc1O (centres undefined),.,-,.,.,.,.
Cc1ccccc1C(=O)O/N=C/c1c(N2CCOCC2)n(C)c2ccccc12,88,-,-,-,-,-
CS(=O)(=O)Nc1ccc2c3c(cccc13)CC2,-,-,-,-,-,2.5
Cc1nn(Cc2ccc(F)cc2)c(C)c1NC(=O)c1noc2c1CCCCC2,76.8,-,-,55.7,-,-
CC1CC(C)CN(c2ncc3c(n2)CC(c2ccccc2)CC3=O)C1 (centres undefined),90,-,-,74,-,-
COc1ccc(C(=O)N2CCCC(c3nc(-c4cccs4)no3)C2)cc1OC (centres undefined),-,-,-,55,-,-
COc1ccc(-c2noc(CSc3nnc(Cc4ccccc4)n3-c3cccc(C)c3)n2)cc1OC,54.6,-,-,97.9,-5.46,-
COc1ccc(C2C=C(c3ccccc3)Nc3ncnn32)cc1 (centres undefined),-,-,-,-,-,-
Oc1ccccc1/C=N/n1cnnc1,-,-,-,-,-,-
O=C(CSc1nnc(COc2cccc3ccccc23)o1)N1c2ccccc2CCc2ccccc21,54.2,-,-,-,-,-
Cc1ccc(S(=O)(=O)CC(C)N2CCN(C3CCCCC3)CC2)cc1 (centres undefined),.,-,.,.,-,.
CCOC(=O)c1ccc(NC(=O)c2nccnc2C(=O)O)cc1,-,.,-,-,-,-
COc1cc(-c2noc(-c3cccs3)n2)cc(OC)c1OC,.,-,.,.,-,.
CC1Cc2nc(SCC(=O)N3CCc4ccccc43)n(C)c(=O)c2S1 (centres undefined),93,-,-,-,.,-
O=C(Nc1ccccc1)O/N=C/c1ccccc1Cl,-,-,-,-,-,-
O=C(COc1ccc(Cl)cc1Cl)NCCCn1ccnc1,97,-,-,100,-,-
CCC(=O)N1CCN(c2ccccc2NC(=O)COc2cc(C)ccc2C(C)C)CC1,96,-,-,93,-7.1,-
CCn1c(NCc2ccccn2)nc2ccccc21,.,-,.,.,-,.
Cc1ccc(OCC(=O)Nc2ccc(N3CCOCC3)cc2)cc1,-,-,-,-,-,-
O=C(NC1(C(=O)NC2CCCCC2)CCCCC1)c1ccc2c(c1)OCO2,.,-,.,.,-,.
COc1cc(C(=O)Nc2nc(-c3cccs3)cs2)cc(OC)c1OC,-,-4.3,-,-,-,-
Cc1c(C(=O)NCCSCc2c(Cl)cccc2Cl)cccc1[N+](=O)[O-],-,-,-,-,-,-
CCn1c(SCC(=O)N2CCOCC2)nc2c(c1=O)SC(C)C2 (centres undefined),.,-,.,.,-,.
O=C(Nc1ccc(S(=O)(=O)NCCc2ccccc2)cc1)c1ccco1,95.0,-,-,58.8,-,-
CCOC(=O)c1cnc(-c2ccccc2)nc1N(C)C,-,-,-,-,-,-
CC1N(O)C(C)(C)C(c2ccccc2)=[N+]1[O-] (centres undefined),.,-,.,.,-,.
O=S(=O)(c1ccc(C2CCCCC2)cc1)N1CCCC1,-,-,-,-,-,-
CCCCCc1nnc(NC(=O)Cc2cccs2)s1,-,-,-,-,-,-
Clc1ccc(-c2noc(CSc3nnc(Cc4cccs4)n3-c3ccccc3)n2)cc1,-,.,-,-,-5.67,-
